An excerpt weighted towards active compounds, which were near 4% of everything screened.
TRHR ag – TRH receptor (human) agonism. TRHR cells, calcium flux fluo-8, FDSS agonist mode. activation, % at 2 µM. 0.18% of 360,000 active; further: 0% is about no effect
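Steps: seed TRHR cells overnight; add fluo-8 no-wash Ca dye, RT 30 min–1.5 h; record 10 s baseline; pin-transfer compounds; monitor fluorescence 1 cycle/s for the agonist window. Calcium increases flag candidate agonists.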
D1 agonist – agonists of human D1 dopamine receptor. 1% of 360,000 active. HEK293 T-REx D1 cells, calcium flux, agonist mode. AID 504660. activation, % at 2 µM; further: 0% is about no effect
Target sequence (P21728 whole entry, looked up): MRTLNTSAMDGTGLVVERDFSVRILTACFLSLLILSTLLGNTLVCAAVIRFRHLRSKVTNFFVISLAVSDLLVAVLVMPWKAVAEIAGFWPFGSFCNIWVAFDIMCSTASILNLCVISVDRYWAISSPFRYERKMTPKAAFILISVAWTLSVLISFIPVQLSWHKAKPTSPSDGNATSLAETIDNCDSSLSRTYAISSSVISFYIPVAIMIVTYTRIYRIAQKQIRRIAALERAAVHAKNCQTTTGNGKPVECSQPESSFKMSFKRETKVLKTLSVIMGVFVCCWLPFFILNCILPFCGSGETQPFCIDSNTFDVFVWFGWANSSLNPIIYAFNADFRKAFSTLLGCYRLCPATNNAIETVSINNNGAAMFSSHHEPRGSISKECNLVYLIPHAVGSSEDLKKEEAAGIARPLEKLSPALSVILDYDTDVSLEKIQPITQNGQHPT
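Tetracycline-induced HEK293 TREx D1 cells, force-coupled to calcium signalling, were dye-loaded with a no-wash calcium kit. Compound was pin-added after a 10 s baseline. Fluorescence was read kinetically at 1 cycle/s for 180 s, with calcium rises flagged as agonism.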
D1 antagonist – blocks dopamine activation of the human D1 receptor | P21728 | 3.2% of 360,000 active | AID 504652 | HEK293 TREx D1 cells, calcium flux, dopamine EC80; hits give low values | activity change, negative = inhibition, % at 10 µM; in the data active means activity change below about -30%; further: on the % scale 0 is the no-effect control and ±100 the full control effect
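Calcium flux readout: force-coupled, inducible Hek293 Trex D1 line, cells induced overnight at 30 C with tetracycline, dye-loaded 30–90 min at RT. Antagonism scored against EC80 dopamine challenge given 180 s after compound.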
TRHR PAM – TRH receptor (human) allosteric enhancement; enhancement, % at 2 µM; P34981; AID 493056; 0.66% of 360,000 active; TRHR cells, fluo-8 calcium fluorescence, EC20 TRH enhancement; in the data active means enhancement above about 30%; further: 0% is about no effect
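Enhancer read-out: after compound pinning and an initial kinetic agonist-mode read, an EC20 of TRH (10 nM final) was injected and fluo-8 calcium signal (Ex 480/Em 530) followed at 1 s/cycle for 100 cycles in TRHR-expressing cells.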
Glioma ERSR ind – ER stress response induction in glioma | U87-MG GRP78 promoter luciferase reporter, 16 h | 0.02% of 420,000 active | Potency, µM, for inactives: top-dose activation, actives largely listed as activators | AID 602332; active means well fitted activation curve with a large enough effect; further: potency means the concentration at half of the fitted maximal effect; series mostly up to about 76 µM; % of control where 0% means no effect; nearly all actives have a fitted effect of over 35% in size
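Stably transfected U87-MG human glioma cells carrying a GRP78-based luminescent sensor were seeded at 1000 cells/well, pin-dosed with compounds and incubated 16 h. Luciferase reagent was then added, and end-point luminescence was read after 10 min at room temperature.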
D1 PAM – human D1 dopamine receptor positive modulation; P21728; HEK293 TREx D1 cells, calcium flux, dopamine EC20 potentiation; potentiation, % at 10 µM; 0.036% of 360,000 active; in the data active means potentiation above about 30%; further: 0% is about no effect
* = called active by the depositor; . = no result given; ! = not confirmed by another sample. Unless noted, no stated cut-off is given here; in the data, active means activation above about 30%; inactive means the rest.

SMILES	TRHR ag	D1 agonist	D1 antagonist	TRHR PAM	Glioma ERSR ind	D1 PAM
Cc1c(NC(=O)C(C)OC(=O)c2cccc(S(=O)(=O)N(C)C)c2)c(=O)n(-c2ccccc2)n1C (configuration not stated)	1	2	-10	-7	-4%	0
O=C(O)c1ccc(-n2nnnc2SCc2ccccc2)cc1	2	2	0	1	-1%	-5
COCCNC(=S)N1CCC(C(=O)c2ccc3c(c2)OCCO3)CC1	0	7	10	3	5%	-3
Cn1c(=O)c(-[n+]2ccccc2)c([O-])c2ccccc21	0	1	-6	5	-4%	-1
COc1cc(SC)ccc1C(=O)NCCCOC(C)C	0	0	-18	-5	0%	-12
COc1ccc(CN2CCN(CCCCOc3ccc(Cl)cc3)CC2)c(OC)c1OC	-1	4	.	-1	-3%	-3
Cc1ccccc1-n1cnc2cc(NCc3cccs3)ccc21	-1	6	-37*	-5	8%	-10
Nc1nc(Nc2cccc(Cl)c2)sc1C(=O)c1ccc(F)cc1	0	-2	-37*	0	-9%	-5
NC(=O)c1ccc(NC(=O)COC(=O)/C=C/c2ccc3c(c2)OCO3)cc1	4	8	-41*	-2	3%	1
COc1nc(-c2ccc(C)cc2)ccc1-c1noc(-c2cccnc2)n1	1	0	9	2	-4%	-2
Cc1cc(Cl)ccc1OCc1cc(=O)n2c3c(sc2n1)CCCC3	0	3	-31*	-5	-3%	1
Clc1ncnc2scc(C3COc4ccccc4O3)c12 (configuration not stated)	1	0	-13	-5	3%	-4
O=S(=O)(NCCOc1ccccc1)c1ccc2ccccc2c1	0	-2	12	-7	-3%	-5
CS(=O)(=O)c1ncc(Cl)c(C(=O)Nc2ccc3ccccc3c2)n1	0	3	-33*	-7	-15%	-10
O=C(NC12CC3CC(CC(C3)C1)C2)c1ccc([N+](=O)[O-])o1	0	1	-48*	-3	-15%	-1
O=C(C1CCC1)N1CCN(c2ccc(C(F)(F)F)cc2[N+](=O)[O-])CC1	1	10	-40*	6	-1%	-8
COc1ccc(-c2noc(N3CCC(C(=O)NCc4ccccc4Cl)CC3)n2)cc1	0	7	-47*	-2	-2%	-8
O=C(COC(=O)C1C2CC3OC(=O)C1C3C2)Nc1ccc(Br)cc1 (configuration not stated)	-2	33*	7	-3	12%	.
COc1ccc(/C=C2\OC(=S)N(C)C2=O)cc1	0	2	9	-1	2%	-6
CC(=O)Nc1ccc(NC(=O)C(C)OC(=O)c2ccc(-n3cnnn3)cc2)cc1 (configuration not stated)	0	0	-19	0	-3%	-4
COc1cc(NC(=O)c2ccccc2)c(OC)cc1Cl	-1	-1	3	0	3%	-2
O=c1[nH]cnc2c1c(-c1ccccc1)cn2-c1ccc(Br)cc1	0	0	-45*	-8	-6%	-16
CC1CCCN(CCCNC(=O)c2ccc3c(c2)N(Cc2ccc(Cl)cc2)C(=O)c2ccccc2S3(=O)=O)C1 (configuration not stated)	4	60*	-35*	-7	-10%	-1
N#Cc1ccc(CSc2nnc(-c3ccc(Br)cc3)o2)cc1	0	0	0	-3	-3%	0
COc1ccccc1-n1c(C)nc(=O)c(-c2ccccc2)c1C	0	1	12	0	5%	-2
SMILES	TRHR ag	D1 agonist	D1 antagonist	TRHR PAM	Glioma ERSR ind	D1 PAM
COc1ccc(S(=O)(=O)N(CC(=O)NCc2cccnc2)c2ccc(F)cc2)cc1OC	0	-1	1	-5	.	-8
O=C(c1ccc(COc2ccc(Cl)cc2)cc1)N1CCCCC1	-2	8	9	-1	5%	.
Cc1cc[n+](CC(=O)c2cccc([N+](=O)[O-])c2)c2ccccc12	1	3	1	34*	-3%	0
NC(N)=NS(=O)(=O)c1ccc(N/C=C/C(=O)c2ccc(Cl)c(Cl)c2)cc1	0	3	3	21	3%	-2
COc1ccc(/C=C2/SC(=S)N(Cc3ccccc3)C2=O)cc1O	-1	8	4	-7	-8%	-3
O=C(CCS(=O)(=O)c1ccccc1)NNC(=O)COc1ccc(F)cc1	.	.	.	.	2%	.
CCNC(=S)N1CCN(c2nc(-c3ccc(F)cc3)cs2)CC1	0	3	4	-4	5%	-5
CCOc1ccc2ccccc2c1/C=N/n1cncn1	0	13	-47*	3	-3%	4
c1ccc(OCCCCn2cnc3ccccc32)cc1	0	9	-20	2	-1%	-5
COc1ccc(/C=C(\NC(=O)c2ccco2)C(=O)Nc2ccc(C(C)=O)cc2)cc1	-1	1	1	-1	-4%	-4
Cn1cc(C(=O)c2cccc(Cl)c2Cl)cc1C#N	-2	1	-26	-1	-6%	-3
CCOC(=O)Nc1ccc2c(c1)N(CCCN(C)C)c1ccccc1CC2	2	38*	-3	-10	-3%	-10
Cc1ccc2sc(N(CCCN(C)C)C(=O)CN3C(=O)c4ccccc4C3=O)nc2c1C	2	46*	-24	2	-5%	-2
Cc1cc([N+](=O)[O-])ccc1NC(=O)Cc1ccc(F)cc1	0	7	-32*	-10	1%	-8
Fc1ccc(NC(=S)N2CCCCC2)cc1	0	3	-12	6	-5%	-2
CCc1ccc(-c2cc(C)no2)cc1S(=O)(=O)Nc1ccc(C)cn1	-1	0	-45*!	-3	-5%	2
O=C(NC1CCCCCCC1)c1ccco1	0	3	-31*	1	2%	-5
CCSc1nnc(N2C(=O)C(O)=C(C(=O)c3ccco3)C2c2cccc(OC)c2)s1 (configuration not stated)	12	77*	0	-1	-2%	-5

Source: PubChem (National Center for Advancing Translational Sciences (NCATS))
